# Source: PubChem BioAssay
# SNCA expr inhib = SNCA gene expression inhibition; HEK-293 SNCA-luciferase knock-in, luminescence, 24 h; Potency, µM (doses to about 57.2 µM), actives largely listed as inhibitors; actives 0.17% (n = 140,000); further: nearly all actives have a fitted effect of over 45% in size
# FLuc inh = inhibitors of firefly (Photinus pyralis) luciferase; Potency, µM (highest dose often 115 µM), usual class: inhibitors; actives 2.5% (n = 76,000); purified P. pyralis luciferase, luminescence, biochemical; further: nearly all actives have a fitted effect of over 65% in size
# Target sequence (P08659 whole entry, looked up): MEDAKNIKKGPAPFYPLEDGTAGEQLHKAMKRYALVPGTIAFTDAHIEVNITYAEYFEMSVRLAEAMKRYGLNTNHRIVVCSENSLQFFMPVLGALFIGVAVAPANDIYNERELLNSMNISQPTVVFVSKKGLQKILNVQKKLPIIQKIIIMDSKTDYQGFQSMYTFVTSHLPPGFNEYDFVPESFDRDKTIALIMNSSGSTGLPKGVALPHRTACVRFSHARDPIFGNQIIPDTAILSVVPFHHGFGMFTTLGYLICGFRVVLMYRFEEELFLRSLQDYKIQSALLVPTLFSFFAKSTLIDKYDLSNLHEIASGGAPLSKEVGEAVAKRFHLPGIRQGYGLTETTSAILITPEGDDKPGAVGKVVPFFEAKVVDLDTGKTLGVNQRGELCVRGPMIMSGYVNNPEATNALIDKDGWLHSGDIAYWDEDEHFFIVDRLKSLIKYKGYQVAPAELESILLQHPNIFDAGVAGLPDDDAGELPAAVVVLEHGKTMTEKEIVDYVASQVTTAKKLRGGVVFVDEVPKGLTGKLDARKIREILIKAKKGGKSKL
#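 Biochemical qHTS: compound (6-point titration) added to 10uM D-luciferin plus 10uM ATP in Tris acetate pH 7.5 buffer with Mg, Tween-20 and BSA, then purified enzyme at 10nM; light output imaged.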
# 3T3 cytotox = NIH 3T3 cell cytotoxicity. Potency, µM (doses to about 96.7 µM), hits mostly inhibitors. AID 1345082. NIH 3T3 viability, CellTiter-Glo ATP luminescence, 48-72 h. actives 4.3% (n = 94,000); further: nearly all actives have a fitted effect of over 55% in size
#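 First NIH 3T3 cells are plated at 400 cells/well; next compound is pinned in; then plates incubate 48 or 72 hr at 37 °C; finally CellTiter-Glo is added and luminescence read after 10 min.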
# HEK293 tox = HEK 293 cell cytotoxicity; HEK 293 viability, ATP luminescence (CellTiter-Glo), 48-72 h; Potency, µM (top dose mostly 115 µM), actives largely listed as inhibitors; actives 6.6% (n = 94,000); AID 1345083; further: nearly all actives have a fitted effect of over 60% in size
#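 HEK 293 cells at 250 cells/well were exposed to compounds by pintool transfer for 48 or 72 hr at 37 degree Celsius, 5% CO2. Viability was read as ATP-coupled luminescence with CellTiter-Glo after 10 min at room temperature.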
# hNpr1 antagonist = human Npr1 receptor antagonism; HEK293 hNpr1 GloSensor cGMP, ANP-stimulated luminescence; P16066; actives 1.6% (n = 76,000); Potency, µM (highest dose often 46.3 µM), hits mostly inhibitors; calls by dose curve; further: nearly all actives have a fitted effect of over 60% in size
#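 Compound pre-incubated 30 min at room temperature on GloSensor-loaded HEK293 cells stably carrying hNpr1 and the pGS-40F cGMP biosensor. Stimulation uses hNppA at 0.1 nM final; luminescence is taken at baseline and 20 min post-agonist.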
# SNCA viab count = reduces viability of HEK-293 SNCA reporter cells; AID 1671193; Potency, µM (top dose mostly 57.1 µM), most hits filed as cytotoxic; HEK-293-SNCA-luc viability, GF-AFC fluorescence, 24 h; actives 0.12% (n = 150,000); further: nearly all actives have a fitted effect of over 30% in size
#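 Cytotoxicity counterscreen: after 24 h compound treatment of genome-edited SNCA-luciferase HEK-293 cells, live-cell protease substrate GF-AFC read by fluorescence after 30 min; activity scaled between DMSO (0%) and medium-only (-100%), curves Hill-fitted.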
# Numbers stand for hits; 0 = inactive; ? = inconclusive; - = no result given; [ ] = dose if it differs, or a comment. Rows were chosen to be rich in hits. Some 7.4% of all compounds tested hit in one or more screens of this group. Unless noted, the call rests on the fitted dose curve; in most records, active means well fitted curve in the direction sought with a large enough effect; inconclusive means small, poorly fitted or top-dose-only effect, or another doubt; inactive means no such curve, though single readings can be large; an effect the other way counts as inactive or inconclusive.
SMILES,SNCA expr inhib,FLuc inh,3T3 cytotox,HEK293 tox,hNpr1 antagonist,SNCA viab count
Cc1c(-c2ccccc2F)[nH]c2ccc(CNC(=O)CCc3cnccn3)cc12,0,?,?,?,0,0
Cc1ccc2c(C)c(C(=O)N3C[C@@H](NS(C)(=O)=O)[C@H](C(C)C)C3)oc2c1,?,0,?,45µM,0,0
COc1ccc(-c2ccc3ncn(-c4ccc(F)cc4F)c(=O)c3n2)cc1OC,0,0,?,?,0,0
COCCC1(C(=O)O)CCCN(CCN2CCCC2=O)C1 (stereo not given),0,0,0,0,0,0
Cc1ccc(CNC(=O)C2CCCN(c3cnn(C)c(=O)c3)C2)cc1 (stereo not given),0,0,0,0,0,?
Oc1ccccc1CN1CCNc2cnc(Oc3ccccc3)cc2C1,0,0,?,79µM,?,0
CN(C)c1nc2c(c(=O)[nH]1)CCN(C(=O)CCC1CCCC1)CC2,0,0,0,0,0,0
O=C(Cc1c[nH]c2ncc(-c3cccnc3)cc12)NC1CC1,0,0,70.8µM,0,0,0
CN(C)c1ccc(-n2cnc3cccnc32)cc1,0,35.5µM,?,?,0,0
O=C1c2c(nc(COc3cccc(C(F)(F)F)c3)n2Cc2ccccc2)NCCN1CC1CC1,0,0,35µM,50µM,0,0
CN1CCN(C(=O)c2nc3sccn3c2-c2ccncc2)CC1,0,-,0,0,-,0
OC1(c2csc(CN3CCc4ccccc4C3)n2)CCN(C2CCC2)CC1,?,0,100µM,71µM,0,0
COc1ccc(C(=O)N2CCC(c3nc4ccccc4s3)CC2)cc1Cl,0,-,-,-,-,0
O=C(NC1CC1)C1CCCCN1Cc1ccc(-c2cccs2)cc1 (stereo not given),0,-,?,45µM,-,0[12.5 µM]
COc1ccc(N2CCN(C(=O)CCc3conc3-c3ccc(F)cc3)CC2)cc1,0,0,0,?,0,0
Cc1ccc(C2Cn3nnc(C(=O)N4CCC(C(=O)NCc5ccccc5F)CC4)c3CO2)cc1 (stereo not given),0,22µM,0,0,0,0
COc1ccc(CN2CCOC[C@H]2c2ncc(-c3ccc(OC)cc3)[nH]2)cc1,0,0,?,89µM,0,0
Cn1cc(-c2nc(N3CCOCC3)cc3c2CN(CC2CC2)C3=O)cn1,0,0,10µM,0,0,0
O=C(NCc1ccccc1Cl)C1CCCN(Cc2cccc(-c3ccsc3)c2)C1 (stereo not given),-,-,12.6µM,22.4µM,-,-
O=C(NCc1cccs1)c1ccc2nccn2c1,0,40µM,0,0,0,0
Cc1cc(C)c2c(CC(=O)N[C@@H]3CCOC[C@H]3Oc3ccccn3)coc2c1,0,0,?,50µM,0,0
COc1cccc(NC(=O)c2cc(-c3ccc(C(F)(F)F)cc3)nc3c2cnn3C)c1,-,-,?,39.8µM,-,-
Cc1ccc(-c2cccc(CN3CCCC(NC(=O)c4ccccc4Cl)C3)c2)cc1Cl (stereo not given),0,-,?,?,-,0
CN1CCC(N2CCC(O)(c3csc(CN4CCc5ccccc5C4)n3)CC2)CC1,0,0,56µM,40µM,0,0
CN(CC(=O)N1CCC(CCOc2ccc(F)cc2)C1)S(=O)(=O)c1cccs1 (stereo not given),0,0,?,50µM,?,0
SMILES,SNCA expr inhib,FLuc inh,3T3 cytotox,HEK293 tox,hNpr1 antagonist,SNCA viab count
COc1ccccc1Oc1ncccc1CNC(=O)c1ccccc1SC,0,31.6µM,0,?,0,0
O=C(NCc1cccc(C(F)(F)F)c1)C1(CCO)CCN(c2ncccn2)C1 (stereo not given),0,0,0,0,0,0
CCCN(C)c1nccnc1OC1CCN(C(=O)C2CCOCC2)C1 (stereo not given),0,40µM,0,0,0,0
Cc1ccncc1-c1c(C)nn2c1N(Cc1cccc(O)c1)CCC2,0,0,?,?,0,0
CC(C)Cc1cnc(C2CCCN(C(=O)OC(C)(C)C)C2)[nH]1 (stereo not given),0,-,89µM,?,-,0
CNC(=O)[C@H]1C[C@]2(CCCCN(CCO)C2=O)N(C(=O)Nc2ccccc2)[C@H]1c1ccco1,-,-,?,0,-,-
CCOc1ccccc1NC(=O)CCn1ccn2nc3c(c2c1=O)CCCC3,0,0,0,0,0,0
CC1CCN(C(=O)C2CCCCc3nnc(-c4ccccc4)n32)CC1 (stereo not given),0,-,0,0,-,0
O=C1CC(c2ccccc2)N(Cc2ccncc2)CCCN(C(=O)CC2CCCC2)CCN1 (stereo not given),0,0,0,0,0,0
O=C1CC2(CCN(Cc3ccc(C(F)(F)F)cc3)CC2)Oc2ccccc2N1c1ccccc1,?,0,25.1µM,20µM,0,0
CC(C)CN1CCC[C@H]1c1nc(-c2ccnc(N3CCOCC3)c2)no1,0,0,?,89µM,0,0
COc1ccc(N2Cc3c(NCC4CCCCC4)ncnc3N(C)CC2=O)cc1,0,0,?,?,0,0
CCN1C(=O)C2CC3(CCN(Cc4cn[nH]c4-c4ccc(F)cc4)CC3)CN2C1=O (stereo not given),0,0,0,0,0,0
C[S+](=O)([O-])CCn1ncc2cc(OCc3cccc(-c4cccc(CO)c4)c3)ccc21,0,?,?,50µM,?,0
O=C(NCc1ccccc1)N1CCCCC1c1nc(-c2cnccn2)n[nH]1 (stereo not given),?,0,0,0,0,0
CCOC(=O)c1c(C)n(-c2ccccc2)c2ccc(OC(=O)c3ccccc3NC(=O)C(C)(C)C)cc12,13µM,-,-,-,-,?
Cc1cc(C)cc(-c2ccc(CN3CCCC(NC(=O)c4cccc(Cl)c4)C3)cc2)c1 (stereo not given),0,-,?,40µM,-,0[12.5 µM]
O=C1Nc2ccccc2CC12CCN(Cc1ccc(OC(F)(F)F)cc1)C2 (stereo not given),?,0,?,28.2µM,?,0
CCN1c2cc(C(=O)Nc3ccc(OC)c(F)c3)ccc2C(=O)N2CCCCCC21 (stereo not given),0,0,?,?,0,0[12.5 µM]
Cc1nn(-c2ccccc2)c2c1C(C(C)C)N(C1CN(C(=O)c3ccc(Cl)cc3)C1)C2=O (stereo not given),-,-,?,32µM,-,-
O=C(CCc1ccc(F)cc1)c1ccc2nnc(-c3cncc(Cl)c3)n2c1,0,-,?,?,-,0
COCCCNC(=O)c1ccnc(-c2nnc3ccc(N(C)C)nn23)c1,0,0,?,0,0,0
Fc1ccc(CN2C[C@@H](F)[C@@H](OCc3nc4ccccc4o3)C2)cc1,?,0,?,?,0,0
Cc1ccccc1CN1C[C@H](O)C[C@H]1c1nc(C2CC2)no1,0,0,0,0,0,0
